Test results as given in PubChem BioAssay (EPA / NIEHS).
Records with an inconclusive call do not appear. Active and inactive are the calls of the source. Rule for the calls, unless noted: active = hit-call score of the fitted dose curve at least 0.9, where 1 is the maximum; inactive = score below 0.9. Peptide text beside a SMILES is read from it.

Columns and labels:
[1] = ACEA_ER_80hr: ACEA Biosciences xCELLigence Real-Time Cell Analysis on Estrogen Receptor Agonism for Proliferation (AID 2282667; active = hit-call score of the fitted dose curve at least 0.9, where 1 is the maximum); settings: T47D proliferation, impedance (xCELLigence), 80 h
Method in brief: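 Cell-growth kinetics were measured by impedance in T47D cells treated continuously with compound (top 100 uM final, 1:4 steps, 8 points). Activity at 80 h was scored as signal gain over the DMSO baseline.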

[2] = ATG_CRE_CIS: Attagene CIS-FACTORIAL HepG2 Assay for human cAMP Responsive Element (CRE) binding protein 3 (AID 2282926); settings: HepG2 CRE cis-reporter, Attagene multiplexed mRNA; actives raise or lower the signal
Method in brief: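 Cells carrying cis-regulated reporter constructs respond through their own endogenous factors. After 24 h treatment, RNA is reverse-transcribed, amplified, labelled and sized by capillary electrophoresis; up- and down-regulation are both scored against vehicle.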

[3] = target: CCAAT/enhancer-binding protein beta (Homo sapiens) (UniProt P17676); assay: ATG_C_EBP_CIS: Attagene CIS-FACTORIAL HepG2 Assay for human CCAAT/Enhancer Binding Protein (C/EBP) beta (AID 2282927); settings: HepG2 Attagene cis-factorial transcription factor reporter; actives raise or lower the signal
Method in brief: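 HepG2 transiently transfected with multiplexed reporter units under cis-regulatory promoters reporting endogenous C/EBPb activity. After 24 h exposure, reporter mRNA assayed by RT-PCR, fluorescent labelling, HpaI digestion and capillary electrophoresis; bidirectional fitting versus DMSO.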

[4] = ATG_CMV_CIS: Attagene CIS-FACTORIAL HepG2 Assay for human CMV (Internal Marker) (AID 2282928); settings: HepG2 CMV promoter reporter, transcription factor profiling; actives raise or lower the signal;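 note: endpoint acts as a background internal control marker rather than a target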
Method in brief: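 Fluorescence intensity of RT-PCR-derived reporter fragments, resolved by capillary electrophoresis, gives the signal. HepG2 liver cells bearing transfected cis-element reporters were treated 24 h; activity in either direction was fit relative to DMSO-treated controls.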

[5] = ATG_DR4_LXR_CIS: Attagene CIS-FACTORIAL HepG2 Assay for human Liver X Receptor (LXR), DR4 submotif (AID 2282929); settings: HepG2 Attagene DR4 cis-reporter, mRNA transcription; actives raise or lower the signal
Method in brief: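 HepG2, transient MRTU transfection, cis-element (DR4) promoter; 24 h compound exposure; total RNA → oligo(dT) RT → PCR → 6-FAM primer extension → HpaI cut → CE. Gain/loss vs DMSO, bidirectional fit.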

[6] = target: Aryl hydrocarbon receptor (Homo sapiens) (UniProt P35869); assay: ATG_Ahr_CIS: Attagene CIS-FACTORIAL HepG2 Assay for human Aryl Hydrocarbon Receptor (Ahr) (AID 2282930); settings: HepG2 AhR cis-factorial reporter transcription; actives raise or lower the signal
Method in brief: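 HepG2 cells transiently transfected with cis-element-driven multiplexed reporter units; endogenous AhR activity read as reporter mRNA 24 h after dosing, via RT-PCR, 6-FAM labelling, HpaI digestion and capillary electrophoresis. Bidirectional fit relative to DMSO.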

[7] = ATG_AP_2_CIS: Attagene CIS-FACTORIAL HepG2 Assay for human Activator Protein 2 (AP-2) (AID 2282932); settings: HepG2 AP-2 cis-reporter, Attagene transcription factor profiling; actives raise or lower the signal
Method in brief: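 Read-out: fluorescent reporter mRNA via RT-PCR and capillary electrophoresis, 24 h post-dose in transiently transfected HepG2. Endogenous factors drive cis-promoter reporters; gain or loss of signal fitted bidirectionally against DMSO.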

[8] = target: Retinoic acid receptor alpha (Homo sapiens) (UniProt P10276); assay: ATG_DR5_RAR_CIS: Attagene CIS-FACTORIAL HepG2 Assay for human Retinoic Acid Receptor Alpha (RARE), DR5 submotif (AID 2282934); settings: HepG2 Attagene cis-factorial RARE DR5 reporter, mRNA; actives raise or lower the signal;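 for AC50: reporter responds to endogenous RAR alpha beta and gamma in HepG2 not RARA alone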
Method in brief: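 HepG2 cells transiently transfected with multiplexed reporter units; DR5 cis-element drives reporter through endogenous transcription factors. After 24 h dosing, reporter mRNA quantified by RT-PCR, fluorescent labeling, HpaI digestion and capillary electrophoresis; bidirectional fitting versus DMSO.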

[9] = ATG_AP_1_CIS: Attagene CIS-FACTORIAL HepG2 Assay for human Activator Protein 1 (AP-1) (AID 2282931); settings: HepG2 Attagene cis-factorial AP-1 reporter mRNA; actives raise or lower the signal
Method in brief: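 Transient MRTU transfection of HepG2 → 24 h chemical treatment → RNA isolation, RT-PCR, 6-FAM labelling, HpaI digest → capillary electrophoresis. Fit: bidirectional, DMSO negative control.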

[10] = ATG_BRE_CIS: Attagene CIS-FACTORIAL HepG2 Assay for human Bone Morphogenetic Protein (BMP) Response Element (BRE) (AID 2282933); settings: HepG2 BMP response element reporter, Attagene transcription factor profiling; actives raise or lower the signal
Method in brief: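 HepG2 cells transiently transfected with multiplexed cis-element reporter units were dosed with chemical for 24 h. Reporter mRNA was measured by RT-PCR with fluorescent labelling, HpaI digestion and capillary electrophoresis; bidirectional fitting relative to DMSO.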

Measured: AC50

Sequence of CCAAT/enhancer-binding protein beta (Homo sapiens) (P17676 whole entry, looked up): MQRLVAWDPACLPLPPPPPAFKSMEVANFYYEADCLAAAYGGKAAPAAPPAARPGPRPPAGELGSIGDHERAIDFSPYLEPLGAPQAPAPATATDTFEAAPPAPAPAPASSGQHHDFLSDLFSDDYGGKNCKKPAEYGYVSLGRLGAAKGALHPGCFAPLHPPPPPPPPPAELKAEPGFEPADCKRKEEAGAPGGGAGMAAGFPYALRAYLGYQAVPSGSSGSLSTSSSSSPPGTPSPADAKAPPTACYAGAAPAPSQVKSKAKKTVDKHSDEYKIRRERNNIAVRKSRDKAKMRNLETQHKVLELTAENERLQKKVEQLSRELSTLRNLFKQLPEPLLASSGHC
Sequence of Retinoic acid receptor alpha (Homo sapiens) (P10276 whole entry, looked up): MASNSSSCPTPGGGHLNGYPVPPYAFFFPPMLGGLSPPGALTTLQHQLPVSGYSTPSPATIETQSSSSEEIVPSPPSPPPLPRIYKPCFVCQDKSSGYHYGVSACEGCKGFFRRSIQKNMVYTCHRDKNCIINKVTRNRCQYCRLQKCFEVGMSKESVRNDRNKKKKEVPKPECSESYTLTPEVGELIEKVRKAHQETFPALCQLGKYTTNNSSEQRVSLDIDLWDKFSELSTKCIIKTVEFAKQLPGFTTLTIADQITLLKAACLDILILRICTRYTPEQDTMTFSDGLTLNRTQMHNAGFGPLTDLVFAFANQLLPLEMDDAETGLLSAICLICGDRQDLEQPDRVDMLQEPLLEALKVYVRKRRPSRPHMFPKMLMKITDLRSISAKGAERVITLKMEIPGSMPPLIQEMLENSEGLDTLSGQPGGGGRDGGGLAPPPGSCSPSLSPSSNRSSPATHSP
Sequence of Aryl hydrocarbon receptor (Homo sapiens) (P35869 whole entry, looked up): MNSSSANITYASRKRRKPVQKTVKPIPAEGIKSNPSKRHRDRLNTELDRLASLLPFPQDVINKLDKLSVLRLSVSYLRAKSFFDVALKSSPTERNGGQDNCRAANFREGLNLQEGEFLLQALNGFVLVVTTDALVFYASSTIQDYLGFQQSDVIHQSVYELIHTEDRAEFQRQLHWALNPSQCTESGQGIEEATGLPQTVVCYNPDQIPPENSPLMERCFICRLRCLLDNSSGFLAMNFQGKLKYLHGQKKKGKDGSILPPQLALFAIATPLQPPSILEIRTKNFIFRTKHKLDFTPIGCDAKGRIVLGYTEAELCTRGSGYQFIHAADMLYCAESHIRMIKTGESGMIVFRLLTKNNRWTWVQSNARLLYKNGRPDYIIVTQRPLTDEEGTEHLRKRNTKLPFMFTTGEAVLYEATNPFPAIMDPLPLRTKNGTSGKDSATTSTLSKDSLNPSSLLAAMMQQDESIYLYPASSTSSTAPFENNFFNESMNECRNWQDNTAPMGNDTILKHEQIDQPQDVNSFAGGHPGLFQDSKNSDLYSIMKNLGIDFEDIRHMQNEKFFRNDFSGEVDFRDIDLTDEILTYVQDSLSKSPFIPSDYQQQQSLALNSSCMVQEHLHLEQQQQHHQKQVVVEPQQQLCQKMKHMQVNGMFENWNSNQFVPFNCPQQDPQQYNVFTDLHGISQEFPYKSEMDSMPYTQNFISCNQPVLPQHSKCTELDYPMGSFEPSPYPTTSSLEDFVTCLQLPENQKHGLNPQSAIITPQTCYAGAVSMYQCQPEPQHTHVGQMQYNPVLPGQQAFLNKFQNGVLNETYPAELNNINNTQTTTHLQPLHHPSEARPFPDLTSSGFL

CCCC/C=C/C=C\C=O
active: [4] 159 µM | [5] 135 µM
not listed: [9] | [10]
inactive: all other assays above

CCCC(C)C(=O)OCC (stereo unspecified)
not listed: [6]
inactive: all other assays above

C=C(C)C1CC=C(C)C(OC(C)=O)C1 (stereo unspecified)
not listed: [5]
inactive: all other assays above

N#Cc1ccc(C(c2ccc(C#N)cc2)n2cncn2)cc1
not listed: [6] | [10]
inactive: all other assays above

COC(=O)[C@H](Cc1ccccc1)NC(=O)[C@@H](N)CC(=O)O (H-Asp-Phe-OMe)
not listed: [9]
inactive: all other assays above

CCCCNS(=O)(=O)c1ccccc1
not listed: [6]
inactive: all other assays above

Cc1ccc2c(c1)CCCN2
not listed: [6]
inactive: all other assays above

CCOC(=O)/C=C\C(=O)OCC
active: [9] 50.5 µM
not listed: [5]
inactive: all other assays above

CCCCNC(=S)NCCCC
not listed: [6]
inactive: all other assays above

CC(C)=NNC(N)=S
not listed: [9]
inactive: all other assays above

COC(=O)c1ccccc1C
not listed: [6]
inactive: all other assays above

CC1=CCC(C(C)C)C=C1 (stereo unspecified)
not listed: [6] | [7] | [8]
inactive: all other assays above

CC(=O)C(C)C
not listed: [6] | [9] | [10]
inactive: all other assays above

COC(=O)C=Cc1ccccc1
not listed: [9]
inactive: all other assays above

CCCCCCCO
not listed: [6]
inactive: all other assays above

CC(C)COC(=O)CC(C(=O)OCC(C)C)S(=O)(=O)O (stereo unspecified)
not listed: [6]
inactive: all other assays above

CC1=CCC2CC1C2(C)C (stereo unspecified)
not listed: [6]
inactive: all other assays above

CN1CCN(C)CC1
not listed: [5]
inactive: all other assays above

c1ccc2cnccc2c1
not listed: [6]
inactive: all other assays above

CC1OC(=O)C(C)OC1=O (stereo unspecified)
active: [1] 0.169 µM
not listed: [6] | [9]
inactive: all other assays above

O=C(O)c1cc(O)c2ccccc2c1O
active: [3] 5.04 µM | [5] 42.5 µM | [6] 0.0305 µM | [8] 22.8 µM
not listed: [9]
inactive: all other assays above

CCOC(=O)c1ccc(C)cc1
not listed: [9]
inactive: all other assays above

CO[Si](CCCS)(OC)OC
not listed: [5]
inactive: all other assays above

CC(C)(c1ccccc1)c1ccc(Nc2ccc(C(C)(C)c3ccccc3)cc2)cc1
not listed: [6]
inactive: all other assays above

CC1(C)CCC[C@]2(C)[C@H]3CC(=O)O[C@]3(C)CC[C@@H]12
not listed: [6] | [9]
inactive: all other assays above

CCN(CC)c1cccc(C)c1
not listed: [5]
inactive: all other assays above

Cn1ccnc1
not listed: [6] | [7] | [10]
inactive: all other assays above

CC(C)OC(=O)c1ccccc1
not listed: [6]
inactive: all other assays above

CC=CC(=O)OCC(C)C
not listed: [5] | [9]
inactive: all other assays above

Cc1c(Cl)cccc1Cl
not listed: [5] | [9]
inactive: all other assays above

N#CC1(N)CCCCC1
not listed: [4] | [7]
inactive: all other assays above

CC(=O)OC1CCCCC1C(C)(C)C (stereo unspecified)
not listed: [4] | [9]
inactive: all other assays above

C=Cc1cccc(C)c1
active: [9] 31.9 µM
not listed: [5]
inactive: all other assays above

CN(C)Cc1cc(CN(C)C)c(O)c(CN(C)C)c1
not listed: [4] | [5]
inactive: all other assays above

CCOC(=O)CC(=O)c1ccccc1
not listed: [5]
inactive: all other assays above

Cc1ccc([N+](=O)[O-])cc1N
not listed: [4] | [6] | [10]
inactive: all other assays above

CC(=O)OC1CCCCC1
not listed: [4] | [9]
inactive: all other assays above

CCC(=O)C1CC(C(C)C)CC=C1C (stereo unspecified)
not listed: [5]
inactive: all other assays above

C=CC(C)(O)CC/C=C(\C)CC (stereo unspecified)
not listed: [4]
inactive: all other assays above

C1CCSC1
not listed: [5] | [6]
inactive: all other assays above

CCCCCCO
not listed: [4]
inactive: all other assays above

O=C(OCc1ccccc1)c1ccc(O)cc1
inactive: [2] | [3] | [5] | [7] | [8]
active: [1] 10.5 µM

N=C1C=CC(=C(c2ccc(N)cc2)c2ccc(N)cc2)C=C1
active: [3] 168 µM | [5] 27.6 µM | [6] 8.36 µM | [7] 24.7 µM | [10] 33.4 µM
inactive: [1] | [2] | [9] | [8]

CC(C)=CCl
not listed: [5]
inactive: all other assays above

O=C(Nc1ccccc1)c1cc(Cl)ccc1O
active: [2] 3.19 µM | [3] 3.35 µM | [6] 3.62 µM | [9] 2.84 µM | [10] 3.15 µM | [8] 4.11 µM
inactive: [1] | [4]

CCCCCCCCCCCC(C)=O
active: [5] 136 µM | [9] 72.7 µM | [7] 153 µM | [8] 69.4 µM
inactive: [1] | [2] | [3] | [10]

CC1C(C)(C)C2=C(C(=O)CCC2)C1(C)C (stereo unspecified)
not listed: [4] | [6] | [7]
inactive: all other assays above

C=C[C@@]1(C)CC(=O)[C@]2(O)[C@@]3(C)[C@@H](O)CCC(C)(C)[C@@H]3[C@H](O)[C@H](OC(C)=O)[C@@]2(C)O1
active: [1] 2.59 µM | [2] 3.45 µM | [5] 0.51 µM | [8] 3.81 µM
inactive: [3] | [6] | [7] | [10]

Cc1ccc(C)c(OCCCC(C)(C)C(=O)O)c1
not listed: [5] | [6]
inactive: all other assays above

COc1cc(C)ccc1O
not listed: [4] | [7]
inactive: all other assays above
